Experimental data: PubChem BioAssay (NCATS)
Records with an inconclusive call do not appear. Calls of active or inactive are those of the source. The call rests on the fitted dose curve; in most records, active means well fitted curve in the direction sought with a large enough effect; inconclusive means small, poorly fitted or top-dose-only effect, or another doubt; inactive means no such curve, though single readings can be large; an effect the other way counts as inactive or inconclusive.

Columns and labels:
[1] = qHTS of pediatric cancer cell lines to identify multiple opportunities for drug repurposing: Primary screen for control Hh wild type fibroblast cells (AID 1347106); further: nearly all actives have a fitted effect of over 55% in size
Method in brief: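 Cells (500-1,000/well) in growth media were settled 5 h at 37 degrees C, then given compounds for 48 h. Viability was read as CellTiter-Glo luminescence. Primary runs used MIPE at 11 points (0.78 nM-46 µM) and NPC at 8 points (0.59 nM-46 µM); follow-ups used 11 points.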

[2] = qHTS of pediatric cancer cell lines to identify multiple opportunities for drug repurposing: Primary screen for Rh30 cells (AID 1347107); further: nearly all actives have a fitted effect of over 75% in size
Method in brief: (§1)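 Cells (500-1,000/well) rested 5 h, then received compounds for 48 h; metabolically active cells were measured by CellTiter-Glo luminescence. Final concentrations spanned up to 46 µM (MIPE, 11-point) or 0.59 nM-46 µM (NPC, 8-point) in primary screens, 11-point in follow-ups.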

[3] = qHTS of pediatric cancer cell lines to identify multiple opportunities for drug repurposing: Primary screen for Rh41 cells (AID 1347108); further: nearly all actives have a fitted effect of over 70% in size
Method in brief: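 Luminescence from CellTiter-Glo served as readout of metabolically active cells after 48 h compound exposure. Titrations: MIPE 11-point, from 0.78 nM; NPC 8-point, from 0.59 nM (final). Concentration-response curves came straight from the primary screen.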

[4] = qHTS of pediatric cancer cell lines to identify multiple opportunities for drug repurposing: Confirmatory screen for NB1643 cells (AID 1347109); further: nearly all actives have a fitted effect of over 45% in size
Method in brief: as §1

[5] = qHTS of pediatric cancer cell lines to identify multiple opportunities for drug repurposing: Confirmatory screen for A673 cells (AID 1347110);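 further: cells exposed to compound for 48 h before the viability read; nearly all actives have a fitted effect of over 65% in size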
Method in brief: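 Cells plated at 500-1,000/well were treated five hours later with multi-point dilutions up to 46 µM final. After two days, CellTiter-Glo was added and luminescence read.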

[6] = qHTS of pediatric cancer cell lines to identify multiple opportunities for drug repurposing: Confirmatory screen for SK-N-MC cells (AID 1347111);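 further: cells exposed to compound for 48 h before the readout; nearly all actives have a fitted effect of over 70% in size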
Method in brief: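 Seed 500-1,000 cells/well; rest 5 h at 37 degrees C. Pin-transfer compounds, 11-point titration. Incubate 48 h. Add CellTiter-Glo, 15 min RT, read luminescence.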

[7] = qHTS of pediatric cancer cell lines to identify multiple opportunities for drug repurposing: Confirmatory screen for BT-37 cells (AID 1347117); further: nearly all actives have a fitted effect of over 55% in size
Method in brief: as §1

[8] = qHTS of pediatric cancer cell lines to identify multiple opportunities for drug repurposing: Confirmatory screen for TC32 cells (AID 1347118);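 further: cells exposed to compound for 48 h before the read; nearly all actives have a fitted effect of over 65% in size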
Method in brief: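 Luminescent ATP read-out (CellTiter-Glo) of metabolically active TC32 cells after 48 h exposure. Concentration-response curves came from 11-point (MIPE, 0.78 nM–46 µM) or 8-point (NPC, 0.59 nM–46 µM) primary titrations; follow-up used 11 points.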

[9] = qHTS of pediatric cancer cell lines to identify multiple opportunities for drug repurposing: Confirmatory screen for MG 63 (6-TG R) cells (AID 1347119); further: nearly all actives have a fitted effect of over 55% in size
Method in brief: as §1

[10] = qHTS of pediatric cancer cell lines to identify multiple opportunities for drug repurposing: Confirmatory screen for control Hh wild type fibroblast cells (AID 1347121); further: nearly all actives have a fitted effect of over 70% in size
Method in brief: as §1

[11] = qHTS of pediatric cancer cell lines to identify multiple opportunities for drug repurposing: Confirmatory screen for U-2 OS cells (AID 1347122); further: nearly all actives have a fitted effect of over 65% in size
Method in brief: as §1

[12] = qHTS of pediatric cancer cell lines to identify multiple opportunities for drug repurposing: Confirmatory screen for Rh41 cells (AID 1347123); further: nearly all actives have a fitted effect of over 60% in size
Method in brief: as §1

[13] = qHTS of pediatric cancer cell lines to identify multiple opportunities for drug repurposing: Confirmatory screen for RD cells (AID 1347124);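 further: cells exposed to compound for 48 h before viability readout; nearly all actives have a fitted effect of over 65% in size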
Method in brief: as §1

[14] = qHTS of pediatric cancer cell lines to identify multiple opportunities for drug repurposing: Confirmatory screen for Rh30 cells (AID 1347126); further: nearly all actives have a fitted effect of over 55% in size
Method in brief: as §1

[15] = qHTS of pediatric cancer cell lines to identify multiple opportunities for drug repurposing: Confirmatory screen for LAN-5 cells (AID 1347113); further: nearly all actives have a fitted effect of over 65% in size
Method in brief: as §1

[16] = qHTS of pediatric cancer cell lines to identify multiple opportunities for drug repurposing: Confirmatory screen for DAOY cells (AID 1347114); further: nearly all actives have a fitted effect of over 65% in size
Method in brief: (§2)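 Viability measured as metabolically active cells via CellTiter-Glo luminescence following 48 hours of compound exposure, 11-point dilutions in confirmatory testing. 500-1,000 cells/well plated 5 hours before dosing; controls were DMSO and 2.3 µM bortezomib.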

[17] = qHTS of pediatric cancer cell lines to identify multiple opportunities for drug repurposing: Confirmatory screen for SJ-GBM2 cells (AID 1347116); further: nearly all actives have a fitted effect of over 60% in size
Method in brief: as §2

[18] = qHTS of pediatric cancer cell lines to identify multiple opportunities for drug repurposing: Confirmatory screen for Rh18 cells (AID 1347125); further: nearly all actives have a fitted effect of over 55% in size
Method in brief: as §1

[19] = qHTS of pediatric cancer cell lines to identify multiple opportunities for drug repurposing: Confirmatory screen for NB-EBc1 cells (AID 1347115);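 further: cells exposed to compound for 48 h before the viability read; nearly all actives have a fitted effect of over 45% in size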
Method in brief: as §1

[20] = qHTS of pediatric cancer cell lines to identify multiple opportunities for drug repurposing: Confirmatory screen for BT-12 cells (AID 1347112); further: nearly all actives have a fitted effect of over 55% in size
Method in brief: as §1

Measured: Potency
Potency means the concentration at half of the fitted maximal effect.

Cc1ccc(NC(=O)C2(c3ccc4c(c3)OC(F)(F)O4)CC2)nc1-c1cccc(C(=O)O)c1
inactive: [2] | [4] | [5] | [6] | [7] | [8] | [9] | [10]
active: [1] 11.8 µM | [3] 0.296 µM | [11] 9.27 µM | [12] 8.27 µM | [13] 10.4 µM | [14] 9.27 µM

CC(C)c1ccccc1Cc1cc(C(=O)Nc2ccc(S(=O)(=O)c3ccccc3C(C)(C)C)cc2)c(O)c(O)c1O
inactive: [1]
active: [3] 18.7 µM

CCn1cc(-c2ccnc3[nH]c(-c4cccc(CN(C)C)c4)cc23)c(-c2ccc(NC(=O)N(C)C)cc2)n1
active: [1] 20.9 µM | [2] 14.8 µM | [3] 5.9 µM | [4] 3.69 µM | [5] 1.85 µM | [6] 0.0657 µM | [15] 6.57 µM | [16] 18.5 µM | [17] 0.928 µM | [7] 5.22 µM | [8] 0.0465 µM | [9] 1.85 µM | [12] 1.85 µM | [13] 1.04 µM | [18] 16.5 µM | [14] 0.293 µM

C[C@@H](Oc1cc(-c2cnn(C3CCNCC3)c2)cnc1N)c1c(Cl)ccc(F)c1Cl
active: [2] 18.7 µM | [3] 18.7 µM | [4] 5.85 µM | [5] 3.29 µM | [6] 5.85 µM | [15] 5.85 µM | [19] 16.5 µM | [7] 20.8 µM | [8] 4.65 µM | [9] 13.1 µM | [14] 7.37 µM
inactive: [1]

COc1cc2c(NC3CCN(C(C)C)CC3)nc(C3CCCCC3)nc2cc1OCCCN1CCCC1
active: [1] 20.9 µM | [2] 18.7 µM | [3] 11.8 µM | [4] 23.3 µM | [5] 18.5 µM | [6] 4.14 µM | [16] 9.27 µM | [7] 26.1 µM | [8] 4.14 µM | [13] 26.1 µM
inactive: [10] | [11] | [14]

Cc1c(C)n(Cc2ccc(-c3ccccc3C(=O)O)cc2)c2ccc(C(=O)N[C@@H](C)c3ccc([N+](=O)[O-])cc3)cc12
active: [12] 9.27 µM
not listed: [3] | [5] | [15] | [17] | [18] | [19] | [20]
inactive: all other assays above

COC(=O)Nc1nc2ccc(C(=O)c3ccc(F)cc3)cc2[nH]1
inactive: [1] | [2] | [10] | [18] | [14]
active: [4] 2.33 µM | [5] 1.31 µM | [6] 1.31 µM | [20] 8.27 µM | [16] 1.17 µM | [17] 2.33 µM | [7] 2.61 µM | [8] 1.17 µM | [9] 1.47 µM

Cc1ccc(-c2ncn(-c3ccc(Nc4nccc(-c5cccc(N6CCOCC6)c5)n4)cc3)n2)cn1
inactive: [10]
active: [1] 0.166 µM | [3] 0.132 µM | [4] 0.107 µM | [5] 0.17 µM | [6] 0.12 µM | [20] 0.214 µM | [15] 0.0955 µM | [16] 0.24 µM | [17] 0.24 µM | [7] 0.0851 µM | [8] 0.135 µM | [11] 0.24 µM | [12] 0.151 µM | [14] 0.12 µM

CC=CC1=C(C(=O)O)N2C(=O)[C@H](NC(=O)[C@H](N)c3ccc(O)cc3)[C@@H]2SC1
not listed: [2] | [5] | [6] | [8] | [15] | [17] | [18] | [19]
inactive: all other assays above

CNC(=O)CN1CCC(Oc2cc3c(Nc4cccc(Cl)c4F)ncnc3cc2OC)CC1
active: [3] 0.0469 µM | [4] 1.04 µM | [6] 1.47 µM | [15] 1.17 µM | [7] 0.928 µM | [8] 1.04 µM | [18] 5.85 µM | [14] 10.4 µM
inactive: [1] | [5] | [16] | [9] | [10]

COc1ccc(CC2SC(=O)NC2=O)cc1C(=O)NCc1ccc(C(F)(F)F)cc1 (stereo unspecified)
inactive: [1] | [3]

COc1ccc(-n2nc(C(N)=O)c3c2C(=O)N(c2ccc(N4CCCCC4=O)cc2)CC3)cc1
active: [17] 2.33 µM | [12] 0.233 µM | [14] 0.147 µM
inactive: [1] | [3] | [4] | [5] | [19] | [7] | [9] | [10] | [18]

CCCCc1nc2cc(C=CC(=O)NO)ccc2n1CCN(CC)CC
active: [1] 16.6 µM | [3] 0.935 µM | [4] 1.31 µM | [5] 2.08 µM | [6] 1.04 µM | [20] 4.14 µM | [15] 1.04 µM | [16] 2.33 µM | [17] 2.93 µM | [7] 1.85 µM | [8] 1.31 µM | [9] 1.31 µM | [11] 1.85 µM | [12] 1.31 µM | [18] 1.47 µM | [14] 3.69 µM

Cc1ccc(C(N)=O)cc1Nc1nccc(-c2cn(C(C)C)c3cnccc23)n1
active: [3] 18.7 µM | [5] 9.55 µM | [6] 7.59 µM | [20] 13.5 µM | [15] 8.51 µM | [16] 13.5 µM | [17] 21.4 µM | [7] 6.76 µM | [8] 7.59 µM | [11] 15.1 µM | [12] 13.5 µM
inactive: [1] | [9] | [10]

Cc1cc(Nc2cc(N3CCN(C)CC3)nc(Sc3ccc(NC(=O)C4CC4)cc3)n2)n[nH]1
inactive: [1] | [10]
active: [3] 11.8 µM | [4] 4.14 µM | [5] 13.1 µM | [6] 0.131 µM | [16] 5.22 µM | [8] 0.0928 µM | [9] 2.61 µM | [11] 9.27 µM | [12] 9.27 µM | [14] 5.85 µM

Cc1cc(Nc2nc(N[C@@H](C)c3ccc(F)cc3)c(C#N)cc2F)n[nH]1
active: [1] 14.8 µM | [3] 5.9 µM

Cc1coc2c1C(=O)C(=O)c1c-2ccc2c1CCCC2(C)C
inactive: [1] | [3]

C=CCn1c(=O)c2cnc(Nc3ccc(N4CCN(C)CC4)cc3)nc2n1-c1cccc(C(C)(C)O)n1
active: [3] 0.469 µM | [5] 2.61 µM | [20] 10.4 µM | [16] 1.85 µM | [17] 0.737 µM | [9] 1.31 µM | [11] 1.65 µM | [12] 1.17 µM
inactive: [1] | [10]

c1ccc2c(CCNc3ccc(Nc4ccncc4)cc3)c[nH]c2c1
active: [3] 18.7 µM
inactive: [1]

CC(C)(C)NC(=O)[C@H]1CN(Cc2cccnc2)CCN1C[C@@H](O)C[C@@H](Cc1ccccc1)C(=O)N[C@H]1c2ccccc2C[C@H]1O
active: [3] 3.72 µM | [9] 23.3 µM | [11] 23.3 µM | [12] 20.8 µM | [14] 18.5 µM
inactive: [1] | [5] | [10] | [18]

NC(=O)Nc1cc(-c2cccc(F)c2)sc1C(=O)N[C@H]1CCCNC1
inactive: [1] | [20]
active: [3] 1.87 µM | [4] 0.928 µM | [5] 1.85 µM | [6] 0.414 µM | [15] 0.827 µM | [16] 2.33 µM | [17] 1.04 µM | [7] 0.827 µM | [8] 0.737 µM | [9] 1.04 µM | [10] 20.8 µM | [11] 1.17 µM | [12] 1.47 µM

COc1cccc2nc(-c3cccs3)nc(NN3C(=O)C=C(C)C3=O)c12
active: [3] 2.35 µM | [4] 0.657 µM | [5] 5.22 µM | [6] 0.657 µM | [16] 5.22 µM | [17] 7.37 µM | [7] 1.04 µM | [8] 0.737 µM | [9] 2.93 µM | [11] 1.85 µM | [12] 0.827 µM | [14] 3.69 µM
inactive: [1]

Cc1ccc(C(=O)Nc2cccc(C(F)(F)F)c2)cc1-c1ccc2nc(NCCN3CCOCC3)ncc2c1
active: [1] 14.8 µM | [3] 14.8 µM | [4] 6.57 µM | [5] 13.1 µM | [6] 14.7 µM | [15] 9.27 µM | [16] 20.8 µM | [17] 13.1 µM | [7] 4.14 µM | [8] 6.57 µM | [11] 4.14 µM | [12] 5.85 µM | [14] 5.22 µM
